DUSP3 inh: VHR1 (DUSP3) phosphatase inhibition. P51452. recombinant VHR phosphatase, colorimetric substrate read-out. inhibition, % at 20 µM. 50,000 compounds, 0.7% hits. AID 1992; in the data active means inhibition above about 60%
Target sequence (P51452 whole entry, looked up): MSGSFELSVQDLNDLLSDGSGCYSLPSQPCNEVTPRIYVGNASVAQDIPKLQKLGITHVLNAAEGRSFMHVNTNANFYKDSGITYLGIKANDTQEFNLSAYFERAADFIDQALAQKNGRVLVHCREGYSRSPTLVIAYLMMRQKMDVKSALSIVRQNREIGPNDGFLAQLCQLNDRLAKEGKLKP
* marks the source's active call; other numbers are inactive results. The full list was thinned out, with hits kept by preference.

SMILES	DUSP3 inh
Cc1cc(/C=N\Nc2ccc([N+](=O)[O-])cn2)c(C)n1-c1ccccc1F	-4
O=C(NCCCN1CCOCC1)C(=O)Nc1cccc(Cl)c1Cl	-16
Cc1nnc(C)n1/N=C/c1ccc(O)cc1O	-14
O=C(Nc1cccc(Cl)c1)c1cc2nc(-c3ccc4c(c3)OCO4)cc(C(F)(F)F)n2n1	-6
O=C(O)c1cc(-c2ccc(/C=N/Nc3ccc([N+](=O)[O-])cn3)o2)ccc1Cl	-1
O=C1/C(=C\c2ccc(-c3ccc([N+](=O)[O-])cc3)o2)SC(=S)N1c1ccc(O)cc1	59
COc1ccc(C2CC(=O)C3=C(C2)Nc2ccccc2NC3c2ccccc2OCc2ccccc2)cc1OC (stereo not given)	98*
CCCCC(=O)Nc1ccc(C(=O)OCCC)cc1	107*
COc1ccc(CCNC(=O)CN(Cc2ccccc2)S(=O)(=O)c2ccc(OC)c(OC)c2)cc1	-3
CC1=C(C(=O)OCCc2ccccc2)C(c2ccccc2Cl)CC(=O)N1 (stereo not given)	-8
O=C(O)CSCC(NC(=S)Nc1ccccc1)C(=O)O (stereo not given)	-4
O=C(CSc1nc2sc3c(c2c(=O)[nH]1)CCCC3)NCCCO	-9
O=c1[nH]c(=S)[nH]c2sc3c(c12)CCN(Cc1ccccc1)C3	51
NC(=O)c1c(-c2ccc(Cl)cc2)csc1N	67*
COc1ccc(NC(=O)Nc2nnc(-c3ccc(F)cc3)s2)cc1	-24
CCN(CC)c1ccc(Nc2nc(-c3sc(N)nc3C)cs2)cc1	101*
Cc1cc(C)nc(/N=C(/N)Nc2ccccc2[N+](=O)[O-])n1	-10
O=C1/C(=C/c2ccccc2Cl)NC(=S)N1c1ccccc1	-30
CCC1CCc2c(sc3nc(SCC(=O)NCCc4ccccc4)n(-c4ccccc4)c(=O)c23)C1 (stereo not given)	8
COC(=O)c1ccc(NC(NC(=O)c2ccc(OC)c(OC)c2)C(Cl)(Cl)Cl)cc1 (stereo not given)	-4
COc1ccc2c(c1)c(/C=C/c1nc3ccccc3c(=O)n1-c1cccc(C)c1)c(C)n2C	-98
CC1=C(C(=O)OCCc2ccccc2)C(c2ccccc2OC(C)C)CC(=O)N1 (stereo not given)	-5
